The results in this text go back to PubChem BioAssay (Tox21).

Each structure is given as a SMILES string. Where “and” joins values, the source holds several entries; their conditions need not be identical. Equal values may be shown once. Inconclusive results are not listed. Some compounds were tested as several samples or in several runs, with calls that do not always agree. Calls of active or inactive are those of the source. Unless noted, calls come from the whole dose curve; as a rule, active = well fitted curve in the direction sought with a large enough effect in the repeat runs; inconclusive = weak or mixed curves; inactive = no such curve, though single readings can be large; an effect the other way counts as inactive or inconclusive.

Experiment [1] is described as follows: qHTS assay to identify aromatase inhibitors - cell viability counter screen (AID 743084).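 Note: cells stimulated with testosterone during compound exposure; nearly all actives have a fitted effect of over 55% in size.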 Note: potency is the fitted concentration of half-maximal effect.
Experiment [2] addresses Aryl hydrocarbon receptor (Homo sapiens) (UniProt P35869). Put plainly: qHTS assay to identify small molecule that activate the aryl hydrocarbon receptor (AhR) signaling pathway (AID 743085).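 For activation: HG2L7.5c1 human HepG2 liver cells with stably integrated DRE-driven firefly reporter; series mostly up to about 70 µM.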 Note: nearly all actives have a fitted effect of over 15% in size. Note: potency is the fitted concentration of half-maximal effect. An outline of the steps: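 Stably transfected human liver carcinoma cells (HG2L7.5c1; 20 DRE-firefly luciferase) were incubated 5 h, dosed, and kept 24 h at 37C. Agonism was scored from increased luciferase luminescence.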

Experiment [3] is described as follows: qHTS assay to identify small molecule that activate the aryl hydrocarbon receptor (AhR) signaling pathway - cell viability counter screen (AID 743086).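 For viability change, negative = cytotoxic: HepG2 liver cells carrying the AhR DRE luciferase reporter; series mostly up to about 70 µM.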 Note: nearly all actives have a fitted effect of over 45% in size. Note: potency is the fitted concentration of half-maximal effect. An outline of the steps:
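HepG2-AhR-luc (HG2L7.5c1) cells, 4000/well, treated 24 h at 37 C with compound; viability measured as CellTiter-Fluor fluorescence after 30 min in the same wells as the luciferase read.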

In experiment [4] the target is Peroxisome proliferator-activated receptor gamma (Homo sapiens) (UniProt P37231). Nature of the experiment: qHTS assay to identify small molecule agonists of the peroxisome proliferator-activated receptor gamma (PPARg) signaling pathway (AID 743094; active = well fitted activation curve with a large enough effect in the signal ratio in the repeat runs, not every such curve was filed as active; the % refers to the signal ratio). An outline of the steps:
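Agonist activity was taken from a beta-lactamase reporter (FRET substrate, 1 h at room temperature) in HEK293H cells carrying a PPARg UAS-bla construct. Compounds in DMSO were incubated 17 h at 37C after a 5 h cell pre-incubation.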

The nature of experiment [5]: qHTS assay to identify small molecule antagonists of the peroxisome proliferator-activated receptor gamma (PPARg) signaling pathway - cell viability counter screen (AID 743194). Note: nearly all actives have a fitted effect of over 55% in size. Note: potency is the fitted concentration of half-maximal effect. An outline of the steps: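 Cytotoxicity counter screen in PPARg-bla HEK293H cells, same wells as reporter assay. Compounds plus 50 nM rosiglitazone (final) for 17 h at 37 C, then viability read by CellTiter-Glo luminescence.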

A short description of experiment [6]: qHTS assay for small molecule agonists of the antioxidant response element (ARE) signaling pathway (AID 743202; active = well fitted activation curve with a large enough effect in the signal ratio in the repeat runs, not every such curve was filed as active; the % refers to the signal ratio; note: potency is the fitted concentration of half-maximal effect). An outline of the steps:
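HepG2 ARE-bla reporter line, 2,000 cells/well; 5 h preincubation 37 C/5% CO2; compound (DMSO) 16 h 37 C; B/G FRET substrate 2 h RT; fluorescence intensity.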

The nature of experiment [7]: qHTS assay for small molecule agonists of the antioxidant response element (ARE) signaling pathway - cell viability counter screen (AID 743203; calls by dose curve; note: nearly all actives have a fitted effect of over 55% in size; note: potency is the fitted concentration of half-maximal effect). The procedure, abridged:
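Viability counter screen: CellTiter-Glo luminescence, read after 30 min at room temperature, in ARE-bla HepG2 wells. Compound exposure lasted 16 h at 37C/5% CO2, following a 5 h pre-incubation of the cells after plating.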

The nature of experiment [8]: qHTS assay for small molecule activators of the heat shock response signaling pathway - cell viability counter screen (AID 743209). Note: nearly all actives have a fitted effect of over 50% in size. Note: potency is the fitted concentration of half-maximal effect. The procedure, abridged: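 Cytotoxicity counter screen run in the same wells as the heat-shock bla reporter assay: HeLa HSE-bla cells, 5 h compound exposure at 37 C, viability read by CellTiter-Glo luminescence.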
Experiment [9] in a line: qHTS assay for small molecule activators of the heat shock response signaling pathway (AID 743210; active = well fitted activation curve with a large enough effect in the signal ratio in the repeat runs, with a control signal flat, not every such curve was filed as active; the % refers to the signal ratio;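 note: HeLa cells with beta-lactamase reporter driven by heat shock elements; series mostly up to about 63 µM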). An outline of the steps:
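Beta-lactamase reporter read-out: FRET substrate fluorescence after 2.5 h at RT, following 5 h compound treatment at 37 C of HeLa cells carrying HSE-driven bla reporter; quantitative HTS format.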

Experiment [10] has as its target Peroxisome proliferator-activated receptor gamma (Homo sapiens) (UniProt P37231). Put plainly: qHTS assay to identify small molecule antagonists of the peroxisome proliferator-activated receptor gamma (PPARg) signaling pathway (AID 743191; calls by dose curve; note: series mostly up to about 63 µM; nearly all actives have a fitted effect of over 30% in size). The procedure, abridged:
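GeneBLAzer PPARg UAS-bla HEK293H cells, 5 h post-plating, exposed to compounds 17 h at 37C. LiveBLAzer B/G FRET substrate added for 1 h at room temperature; beta-lactamase reporter read by fluorescence intensity.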
% is set by controls: 0 for no effect and ±100 for the full control effect.

Chain of Peroxisome proliferator-activated receptor gamma (Homo sapiens) (P37231 whole entry, looked up): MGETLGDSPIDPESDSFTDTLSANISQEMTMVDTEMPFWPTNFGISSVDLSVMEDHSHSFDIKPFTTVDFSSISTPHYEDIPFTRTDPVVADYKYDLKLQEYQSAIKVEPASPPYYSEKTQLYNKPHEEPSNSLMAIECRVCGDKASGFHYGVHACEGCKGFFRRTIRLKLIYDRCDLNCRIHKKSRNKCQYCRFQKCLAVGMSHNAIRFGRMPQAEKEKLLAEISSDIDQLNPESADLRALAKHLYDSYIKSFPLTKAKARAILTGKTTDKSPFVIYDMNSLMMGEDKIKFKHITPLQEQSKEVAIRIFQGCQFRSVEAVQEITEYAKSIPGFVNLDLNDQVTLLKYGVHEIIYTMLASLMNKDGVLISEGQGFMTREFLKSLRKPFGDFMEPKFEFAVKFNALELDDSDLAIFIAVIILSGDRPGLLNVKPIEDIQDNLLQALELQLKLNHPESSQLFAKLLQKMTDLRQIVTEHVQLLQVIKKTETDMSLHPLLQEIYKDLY
Chain of Aryl hydrocarbon receptor (Homo sapiens) (P35869 whole entry, looked up): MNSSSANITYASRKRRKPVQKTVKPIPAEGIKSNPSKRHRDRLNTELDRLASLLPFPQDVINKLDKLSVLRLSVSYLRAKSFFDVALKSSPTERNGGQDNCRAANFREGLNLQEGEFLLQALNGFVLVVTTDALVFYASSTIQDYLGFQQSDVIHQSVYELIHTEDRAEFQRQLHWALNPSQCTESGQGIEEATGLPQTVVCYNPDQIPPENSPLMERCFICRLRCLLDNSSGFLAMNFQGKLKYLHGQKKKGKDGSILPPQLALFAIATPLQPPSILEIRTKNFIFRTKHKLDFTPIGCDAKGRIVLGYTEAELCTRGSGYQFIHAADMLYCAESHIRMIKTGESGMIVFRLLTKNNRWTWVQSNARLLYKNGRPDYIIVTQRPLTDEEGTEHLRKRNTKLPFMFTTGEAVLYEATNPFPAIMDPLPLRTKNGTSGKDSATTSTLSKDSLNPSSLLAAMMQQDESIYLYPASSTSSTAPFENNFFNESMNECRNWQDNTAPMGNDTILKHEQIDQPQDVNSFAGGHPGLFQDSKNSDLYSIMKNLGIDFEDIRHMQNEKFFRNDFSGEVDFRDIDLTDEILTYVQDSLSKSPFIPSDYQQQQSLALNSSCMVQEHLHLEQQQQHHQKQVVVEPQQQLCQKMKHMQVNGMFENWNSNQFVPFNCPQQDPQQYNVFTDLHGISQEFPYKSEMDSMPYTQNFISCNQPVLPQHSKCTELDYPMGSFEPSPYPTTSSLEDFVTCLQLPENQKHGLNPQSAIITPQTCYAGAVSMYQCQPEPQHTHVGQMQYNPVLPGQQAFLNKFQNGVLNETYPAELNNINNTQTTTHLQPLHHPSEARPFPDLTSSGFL

In the case of `CCn1cc(C(=O)O)c(=O)c2cc(F)c(N3CCNC(C)C3)c(F)c21` (stereo not given), the Potency result in experiment [1], in experiment [2], in experiment [3], in experiment [4], in [5] and in [6] was “inactive” throughout. In addition, the Potency result in [7], in experiment [8] and in [9] was “inactive” in each case.

On to `NC(N)=NC(=O)Cc1c(Cl)cccc1Cl`, for which the Potency entry in experiment [1], in [2], in experiment [3], in experiment [4], in [10] and in experiment [5] was “inactive” in each case. Moreover, the Potency entry in [7] and in experiment [8] was “inactive” in each case.

Consider `O=S(=O)(O)c1ccc2nc(-c3ccccc3)[nH]c2c1`, for which the Potency entry in [1], in experiment [2], in experiment [3], in [4], in experiment [10] and in [5] was “inactive” throughout. The Potency result in experiment [6] and in experiment [9] was “inactive” in each case. Also, the Potency in experiment [7] was 20.6 µM (active) and inactive.

Take `O=C(O)c1cc(Cl)cc(Cl)c1`: the Potency result in experiment [1], in experiment [2], in [3], in experiment [4], in [5] and in experiment [6] was “inactive” each time. Moreover, the Potency result in experiment [7], in [8] and in experiment [9] was “inactive” each time.

In the case of `Cc1cc(C(C)(C)C)c(O)c(C(C)(C)C)c1`, the Potency entry in [1], in [2], in [3], in [4], in experiment [10] and in [5] was “inactive” in each case. In addition, the Potency result in experiment [6], in experiment [7] and in experiment [9] was “inactive” each time.

In the case of `CCCCC/C=C/CC1CC(=O)OC1=O` (stereo not given), the Potency entry in experiment [1], in [2], in [3], in experiment [4], in [5] and in experiment [6] was “inactive” each time. In addition, the Potency result in experiment [8] and in [9] was “inactive” in each case.

Take `NC(=Nc1ccccc1)Nc1ccccc1`: the Potency result in experiment [1], in [4], in [10], in experiment [5], in experiment [8] and in [9] was “inactive” in each case. For the same compound, the Potency result in experiment [2] is “inactive and 19.3 µM (active)”; in [3], 6.11 µM (active); in [6], 13.3 µM (active).

As to `C=C(C)C(=O)O`, the Potency result in [1], in experiment [2], in [3], in experiment [4], in [5] and in [6] was “inactive” each time. The Potency entry in experiment [7], in [8] and in experiment [9] was “inactive” each time.

Turning to `CC[C@@H](N)CO`, the Potency result in experiment [1], in experiment [2], in experiment [3], in experiment [4], in experiment [5] and in experiment [6] was “inactive” throughout. In addition, the Potency result in experiment [7] and in experiment [9] was “inactive” throughout.

On to `CC(C)C(=O)c1c(C(C)C)nn2ccccc12`, for which the Potency result in experiment [1], in [2], in [3], in [4], in experiment [5] and in [6] was “inactive” each time. Moreover, the Potency entry in [7] and in [9] was “inactive” each time.

Regarding `OCC(CO)N[C@H]1C[C@](O)(CO)[C@@H](O)[C@H](O)[C@H]1O`, the Potency entry in experiment [1], in [2], in experiment [3], in [4], in experiment [10] and in experiment [5] was “inactive” each time. Also, the Potency result in experiment [7], in experiment [8] and in experiment [9] was “inactive” in each case.

Turning to `CC1=CC(=O)c2ccccc2C1=O`, the Potency entry in experiment [1] is “inactive and 24.3 µM (active)”; in experiment [2], 6.68 µM (active) and 24.3 µM (active); in experiment [5] it was 11 µM (active) and 26.6 µM (active); in experiment [6], 9.44 µM (active); in experiment [7], 24.3 µM (active) and 29.8 µM (active). The Potency result in experiment [3] and in experiment [4] was “inactive” in each case.

For `NC(Cc1ccc(Cl)cc1)C(=O)O` (stereo not given), the Potency entry in experiment [1], in experiment [2], in experiment [3] and in [4] was “inactive” in each case. In experiment [10], the ratio activity, negative = inhibition is -10.6% [at 0.55 µM] (inactive). Moreover, the activity change, negative = cytotoxicity in experiment [5] was 2.82% [at 0.55 µM] (inactive). Further, the viability change, negative = cytotoxic in experiment [7] is 0.376% [at 0.756 µM] (inactive). For the same compound, the activation in [9] was 1.36% [at 0.55 µM] (inactive).

For the compound `CC(C)(C)c1ccc(O)c(C(C)(C)C)c1`, the Potency in experiment [1] was 48.4 µM (active) and 48.6 µM (active); in experiment [5], 48.8 µM (active) and 38.9 µM (active); in experiment [7], 61.1 µM (active); in [8], 48.8 µM (active) and 43.6 µM (active). Besides, the Potency entry in experiment [2], in experiment [3] and in experiment [4] was “inactive” throughout.

`Cc1occc(=O)c1OC(=O)C(C)C`: the Potency entry in [1], in experiment [2], in experiment [3], in [5], in experiment [7] and in [9] was “inactive” throughout.

In the case of `COC(=O)[C@H]1[C@H]2C[C@@H]3c4[nH]c5cc(OC)ccc5c4CCN3C[C@H]2C[C@@H](OC(=O)c2cc(OC)c(OC)c(OC)c2)[C@@H]1OC`, the Potency result in experiment [1], in [3], in experiment [5], in experiment [7], in experiment [8] and in [9] was “inactive” each time. Moreover, the Potency in experiment [2] is 68.5 µM (active) and 39.7 µM (active).
